# Lassa entry = blocks Lassa virus binding or cell entry; 18,000 tested, 4.1% active; Lassa virus pseudotyped entry inhibition, cell-based qHTS; Potency, µM (series often up to 49.2 µM), for the others: at the highest dose activity change, negative = inhibition, hits mostly inhibitors; AID 720533
# MARV entry inh = inhibitors of Marburg virus binding or entry into cells. Marburg virus pseudotype entry/binding inhibition, cell-based. Potency, µM (top dose mostly 49.2 µM), for inactives: at the highest dose activity change, negative = inhibition, actives largely listed as inhibitors. 18,000 tested, 6.5% active. AID 720532
# * marks the source's active call; other numbers are inactive results; ? = inconclusive; · = not tested or not shown; ! = a repeat was not active; [ ] = dose if it differs, or a comment. This is a sample that favours compounds with a hit; in the whole collection about 8.6% have one here. Calls follow the shape of the full dose curve; tested in HEK293 cells. % is scaled to controls: 0 for no effect and ±100 for the full control effect; potency is read from the fitted curve at half-maximal effect.
SMILES,Lassa entry,MARV entry inh
O=C1N(CC2CC2)c2cccc(Br)c2[C@@]12O[C@H](COc1ccccc1)CC1=CCCC12 (stereo partly drawn),-7.2%[8.59 µM],?
O=C(O)P(=O)(O)O,-5.2%,1.0%
CCCCNC(C)(C)[P+](=O)O,-1.3%,18.0%
CCCN1CCC(Oc2cc(Nc3nc(Nc4cccc(F)c4C(N)=O)c4cc[nH]c4n3)c(OC)cc2Cl)CC1,?,9.96µM*
COC(=O)C1(C(=O)OC)C[C@@H]2CON=C2[C@H]1c1ccccc1,0.0%,-5.3%
COc1cc(=O)n2c(c1C(=O)N(C)C(C)c1ccco1)CCN(C(=O)c1ccc(C(C)=O)cc1)CC2 (stereo not drawn),-16.8%,-4.9%
O=S1(=O)C=CCN1C1CCCC1,8.4%,29.8%
Cc1ccc2cc(CNCc3cccc4ccccc34)c(N3CCC(O)CC3)nc2c1,-19.8%,?
CCOC(=O)C1=C(N)Oc2ccc(Br)cc2[C@@H]1[C@@H](C#N)C(=O)OCC,20µM*,24.3%
Cc1nc(C(=O)N(Cc2cc3ccc(F)cc3nc2N2CCC(O)CC2)CC2CCCO2)cs1 (stereo not drawn),6.3%,0.1%
OCC(O)C(O)C(O)C(O)C(O)CO (stereo not drawn),1.5%,-9.5%
NCCNS(=O)(=O)c1cccc2c(Cl)cccc12,?,10µM*
CCC(=O)OC1CCC2C3CCc4cc(O)ccc4C3CC[C@]12C (stereo partly drawn),158µM*,0.001µM*
CCOC(=O)C1Oc2ccccc2C(C(=O)OC)=C1C(=O)OC (stereo not drawn),-4.6%,11.4%
COc1cc(/C=C/C(=O)CC(=O)/C=C/c2ccc(O)c(OC)c2)ccc1O,31.6µM*!,?
COc1ccc(CN2CCOc3ccc(CN4CCC(Oc5cccnc5)CC4)cc3C2)cc1,-13.9%,?
CC1=C2C(=O)C3C(CC=C4C[C@@H](O)CC[C@@]43C)[C@@H]2CC[C@]12O[C@@H]1C[C@H](C)CN[C@H]1C2C (stereo partly drawn),-3.5%,21.4%
COc1cc(/C=C/C(=O)O[C@H]2CC[C@]34C[C@]35CC[C@]3(C)[C@@H]([C@H](C)CCC=C(C)C)CC[C@@]3(C)[C@@H]5CC[C@H]4C2(C)C)ccc1O,25.1µM*!,0.5%
CC(=O)Nc1ccccc1-c1nc(CNC(=O)c2cccc(-n3cccn3)c2)c(C)o1,?,-3.5%
CSc1ccc2c(c1)[C@H](N1CCN(C)CC1)Cc1ccccc1S2,28.2µM*!,11.2µM*
C[C@@H]1C[C@@H](CC(=O)NCC2Cc3cccc(-c4ccncc4)c3O2)NC(=S)N1 (stereo partly drawn),0.4%,-6.5%
CC(=O)C1CCC2C3CCC4=CC(=O)CC[C@@]4(C)C3CC[C@]12C (stereo partly drawn),9.3%,22.4µM*
C=CC[C@H]1C(=O)N2[C@@H](C[C@@H](C)[C@@H]2c2ccccc2)[C@@H](CC=C)C(=O)N2[C@H]1C[C@@H](C)[C@@H]2c1ccccc1,30.8%[8.59 µM],?
CC(C)C[C@H](N)C(=O)N[C@H](C(=O)N[C@@H](CCCN=C(N)N)C(=O)N[C@H](CS)C(=O)NCC(=O)N[C@@H](CCCCN)C(=O)N[C@@H](Cc1cnc[nH]1)C(=O)N[C@@H](CO)C(=O)N[C@@H](CCCN=C(N)N)C(=O)O)C(C)C,5.8%,-5.8%
CC(C)=CCN1CC[C@]2(C)c3cc(O)ccc3C[C@H]1[C@H]2C,-28.6%[107 µM],?
SMILES,Lassa entry,MARV entry inh
CN(CCOc1ccc(NS(C)(=O)=O)cc1)CCc1ccc(NS(C)(=O)=O)cc1,-2.7%,5.5%
CC(=O)CCC(=O)N1CCC(n2c(C3CCCO3)nc3cc(C(F)(F)F)ccc32)CC1 (stereo not drawn),-0.1%,0.7%
CO[C@@H]1[C@@H](OC)[C@H](C)[C@@](O)(CC(=O)O)O[C@H]1[C@H](C)[C@H]1O[C@@]2(CC[C@@](C)([C@H]3CC[C@@](C)([C@@H]4O[C@@H]([C@H]5O[C@](C)(O)[C@H](C)C[C@@H]5C)C[C@@H]4OC4C[C@H](OC)[C@@H](OC)[C@H](C)O4)O3)O2)C[C@H](O)[C@H]1C (stereo partly drawn),1µM*,?
Cc1cccc(CN2CCN([C@@H]3C[S+](=O)([O-])N[C@@H]3COCc3ccccc3)CC2)c1,-9.7%,-18.3%
CC(=O)OC[C@H]1O[C@@H](n2ncc(=O)[nH]c2=O)[C@H](OC(C)=O)[C@@H]1OC(C)=O,1.58µM*,2µM*
C[C@H]1[C@@H](C(=O)N2CCCC2)CC(=NOCc2ccccc2)C(=NOCc2ccccc2)C[C@H]1c1ccccc1,·,-29.4%[8.59 µM]
Cc1ccc(C(=O)N2CCOc3ccc(CN4CCN(Cc5ccccn5)CC4)cc3C2)cc1,-10.7%,-16.9%
O=[N+]([O-])C(Br)(CO)CO,-9.4%,-17.0%
CC[C@@H]1CN2CCc3cc(OC)c(OC)cc3[C@H]2C[C@@H]1C[C@H]1NCCc2cc(OC)c(OC)cc21,0.316µM*,?
Cc1cc(C(=O)NCC2CCC3(CCN(Cc4ccc5ccccc5c4)CC3)O2)n(C)n1 (stereo not drawn),-7.4%,-24.9%
CCC1CN(CC(=O)NC(C)c2cn(C)nc2C)Cc2cc(OC)ccc2O1 (stereo not drawn),-12.9%,-4.3%
OCl,-6.4%,8.2%
O=C1NC(=O)c2c1c1c3ccccc3[nH]c1c1[nH]c3ccccc3c21,-16.5%,?
CN1CCC(OC(=O)C(Oc2ccc(Cl)cc2)Oc2ccc(Cl)cc2)CC1,-25.6%,6.1%
NC(=O)c1ccc2c(-c3ccnc(NCCCO)n3)c(-c3ccc(F)cc3)nn2c1,-16.9%,?
O=C(OCC(O)CO)c1ccccc1Nc1ccnc2cc(Cl)ccc12 (stereo not drawn),-12.7%,-10.8%
CCN(CC)CCNC(=O)c1ccc(NS(C)(=O)=O)cc1,0.4%,1.1%
C=C(C)[C@]12C[C@@H](C)[C@@]34OC(Cc5ccccc5)(O[C@@H]1[C@@H]3C=C(COC(=O)Cc1cc(I)c(O)c(OC)c1)C[C@]1(O)C(=O)C(C)=C[C@@H]41)O2,17.8µM*,12.6µM*
FC(F)(F)c1cccc(-c2nn3ncccc3c2-c2ccnc(Nc3ccc4c(c3)OCCO4)n2)c1,·,3.97µM*

# Bioassay records: PubChem, National Center for Advancing Translational Sciences (NCATS)
